Reference: the supplement of paper PMC10849652
The full data set covers some 7,900 targets. This sample favours those with a hit. About 0.6% of all pairs of compound and target were hits. A number with no mark means an inactive call.

Columns and labels:
Assay in all cases: log2 fold change, soluble protein after heating vs DMSO (PISA); higher = thermal stabilisation; K562 cells, 10 uM, 30 min; active = over 0.2 and 3.5 SD of the protein, either way, in both replicates (recomputed)
[1] = compound: C[C@@H](Oc1cc(-c2cnn(C3CCNCC3)c2)cnc1N)c1c(Cl)ccc(F)c1Cl [crizotinib]
Procedure, shortened: (§1)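 Soluble protein was quantified by TMTpro 16plex LC-MS/MS after channel sums were equalised. It was obtained as the supernatant after 21,000xg for 90 min from pooled aliquots of K562 cells (2×10^6 cells/mL, 10 μM compound, 30 min) heated for 3 min across 48°C-58°C and extracted in PBS with 0.5% NP-40 at 4°C. Thermal stability values are relative to control samples and come from duplicates. They are given as log2 fold changes.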

[2] = compound: C[C@H](C1=CC=C(C=C1)C(=O)NC2=C3C=CNC3=NC=C2)N
Procedure, shortened: as §1

[3] = compound: Cc1cc(Nc2cc(N3CCN(C)CC3)nc(Sc3ccc(NC(=O)C4CC4)cc3)n2)n[nH]1 [tozasertib]
Procedure, shortened: as §1

[4] = compound: Cc1ccc(-n2nc(C(C)(C)C)cc2NC(=O)Nc2ccc(OCCN3CCOCC3)c3ccccc23)cc1 [doramapimod]
Procedure, shortened: as §1

[5] = compound: CS(=O)(=O)c1ccc(-c2cnc(N)c(C(=O)Nc3ccccc3)n2)cc1
Procedure, shortened: as §1

[6] = compound: C[C@@H]1COCCN1C2=NC(=NC(=C2)C3(CC3)S(=O)(=O)C)C4=C5C=CNC5=CC=C4
Procedure, shortened: as §1

[7] = compound: C[C@H](Nc1ncnc2nc[nH]c12)c1cc2cccc(Cl)c2c(=O)n1-c1ccccc1 [duvelisib]
Procedure, shortened: as §1

[8] = compound: Cc1cc(SCc2sc(-c3ccc(C(F)(F)F)cc3)nc2C)ccc1OCC(=O)O
Procedure, shortened: as §1

[9] = compound: Cc1ccc(C(=O)N(CCCN)[C@@H](c2nc3cc(Cl)ccc3c(=O)n2Cc2ccccc2)C(C)C)cc1 [ispinesib]
Procedure, shortened: as §1

[10] = compound: Cc1cc(Nc2cc(CN3CCOCC3)c3nc(C)c(Cc4ccc(Cl)cc4F)n3n2)n[nH]1 [gandotinib]
Procedure, shortened: as §1

UniProt Q9H6D7, sequence (Q9H6D7 whole entry, looked up): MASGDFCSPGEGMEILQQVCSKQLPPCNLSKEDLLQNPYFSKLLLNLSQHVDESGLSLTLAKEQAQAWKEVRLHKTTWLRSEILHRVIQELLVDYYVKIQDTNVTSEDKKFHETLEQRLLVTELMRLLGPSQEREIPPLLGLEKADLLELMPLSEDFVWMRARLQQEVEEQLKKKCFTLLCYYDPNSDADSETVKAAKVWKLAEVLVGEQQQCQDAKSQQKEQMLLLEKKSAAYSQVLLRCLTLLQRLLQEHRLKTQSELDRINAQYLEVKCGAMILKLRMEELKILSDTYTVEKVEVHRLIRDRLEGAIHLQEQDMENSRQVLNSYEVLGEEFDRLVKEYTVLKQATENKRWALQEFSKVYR
UniProt Q4ZG55, sequence (Q4ZG55 whole entry, looked up): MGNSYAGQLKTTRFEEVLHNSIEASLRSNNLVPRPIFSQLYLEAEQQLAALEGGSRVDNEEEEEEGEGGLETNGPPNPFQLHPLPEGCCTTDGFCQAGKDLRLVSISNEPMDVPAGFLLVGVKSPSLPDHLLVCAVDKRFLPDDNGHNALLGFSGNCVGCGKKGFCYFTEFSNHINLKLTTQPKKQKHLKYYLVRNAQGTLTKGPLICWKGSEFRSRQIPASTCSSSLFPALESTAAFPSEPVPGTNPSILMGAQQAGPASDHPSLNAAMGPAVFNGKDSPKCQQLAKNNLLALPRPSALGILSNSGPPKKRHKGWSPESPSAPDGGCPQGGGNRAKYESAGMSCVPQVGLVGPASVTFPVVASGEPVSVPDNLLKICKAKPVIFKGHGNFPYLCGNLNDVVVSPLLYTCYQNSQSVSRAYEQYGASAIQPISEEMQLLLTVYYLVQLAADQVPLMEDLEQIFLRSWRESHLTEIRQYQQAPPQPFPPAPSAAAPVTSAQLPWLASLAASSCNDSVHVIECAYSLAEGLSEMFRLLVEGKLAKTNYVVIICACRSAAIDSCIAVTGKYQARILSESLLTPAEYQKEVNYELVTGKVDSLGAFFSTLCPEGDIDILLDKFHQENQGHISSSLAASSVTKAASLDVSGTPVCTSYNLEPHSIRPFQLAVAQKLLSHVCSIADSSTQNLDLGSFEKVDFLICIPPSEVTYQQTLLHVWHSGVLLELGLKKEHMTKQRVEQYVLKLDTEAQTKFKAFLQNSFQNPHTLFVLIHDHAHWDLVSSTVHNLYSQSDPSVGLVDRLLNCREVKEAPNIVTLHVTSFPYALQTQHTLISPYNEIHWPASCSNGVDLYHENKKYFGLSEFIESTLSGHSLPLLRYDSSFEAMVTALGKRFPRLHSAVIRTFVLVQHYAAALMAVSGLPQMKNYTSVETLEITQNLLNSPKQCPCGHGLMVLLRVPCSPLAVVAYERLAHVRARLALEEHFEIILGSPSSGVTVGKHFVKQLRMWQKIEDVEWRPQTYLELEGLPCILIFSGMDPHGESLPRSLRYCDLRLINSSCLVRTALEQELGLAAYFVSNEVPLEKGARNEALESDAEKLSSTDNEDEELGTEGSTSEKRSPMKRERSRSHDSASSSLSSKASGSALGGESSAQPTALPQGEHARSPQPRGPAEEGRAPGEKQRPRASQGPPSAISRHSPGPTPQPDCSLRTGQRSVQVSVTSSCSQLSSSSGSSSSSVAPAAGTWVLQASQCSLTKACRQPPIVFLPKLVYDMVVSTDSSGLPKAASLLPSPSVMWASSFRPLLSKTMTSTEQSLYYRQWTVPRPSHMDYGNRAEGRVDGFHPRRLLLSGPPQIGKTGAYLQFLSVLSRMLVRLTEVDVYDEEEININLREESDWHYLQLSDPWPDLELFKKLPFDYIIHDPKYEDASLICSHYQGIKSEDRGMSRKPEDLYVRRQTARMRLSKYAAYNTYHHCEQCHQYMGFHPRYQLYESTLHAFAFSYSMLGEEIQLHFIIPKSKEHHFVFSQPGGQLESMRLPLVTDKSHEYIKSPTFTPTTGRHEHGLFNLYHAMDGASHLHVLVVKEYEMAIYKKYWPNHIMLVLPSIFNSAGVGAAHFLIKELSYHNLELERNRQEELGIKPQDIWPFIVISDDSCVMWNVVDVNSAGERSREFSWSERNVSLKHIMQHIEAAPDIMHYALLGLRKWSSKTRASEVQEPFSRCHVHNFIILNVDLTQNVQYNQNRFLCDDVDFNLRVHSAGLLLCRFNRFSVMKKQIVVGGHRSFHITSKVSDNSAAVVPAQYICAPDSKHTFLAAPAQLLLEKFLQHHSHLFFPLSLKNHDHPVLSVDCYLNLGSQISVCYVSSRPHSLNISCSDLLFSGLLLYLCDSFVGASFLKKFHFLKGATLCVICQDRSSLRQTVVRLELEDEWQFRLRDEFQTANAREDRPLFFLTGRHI
UniProt A6NDN3, sequence (A6NDN3 whole entry, looked up): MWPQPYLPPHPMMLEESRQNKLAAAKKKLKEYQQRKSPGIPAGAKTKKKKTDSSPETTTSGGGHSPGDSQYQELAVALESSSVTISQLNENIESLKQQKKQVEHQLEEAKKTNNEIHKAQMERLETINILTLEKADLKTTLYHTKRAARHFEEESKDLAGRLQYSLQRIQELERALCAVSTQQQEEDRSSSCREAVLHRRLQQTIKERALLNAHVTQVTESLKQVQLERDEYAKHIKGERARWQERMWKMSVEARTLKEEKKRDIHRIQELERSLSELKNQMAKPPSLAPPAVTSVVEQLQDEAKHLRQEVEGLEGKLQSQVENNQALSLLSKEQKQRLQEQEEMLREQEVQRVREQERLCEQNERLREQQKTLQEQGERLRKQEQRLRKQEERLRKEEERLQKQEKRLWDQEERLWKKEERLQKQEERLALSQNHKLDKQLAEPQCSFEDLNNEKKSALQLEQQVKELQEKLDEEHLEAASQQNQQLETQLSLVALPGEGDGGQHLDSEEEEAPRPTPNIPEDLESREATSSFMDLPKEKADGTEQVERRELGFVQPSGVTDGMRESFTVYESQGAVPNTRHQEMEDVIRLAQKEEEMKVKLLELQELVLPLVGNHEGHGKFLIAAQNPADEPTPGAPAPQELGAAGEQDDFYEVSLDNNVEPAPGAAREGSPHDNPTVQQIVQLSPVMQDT
UniProt Q01628, sequence (Q01628 whole entry, looked up): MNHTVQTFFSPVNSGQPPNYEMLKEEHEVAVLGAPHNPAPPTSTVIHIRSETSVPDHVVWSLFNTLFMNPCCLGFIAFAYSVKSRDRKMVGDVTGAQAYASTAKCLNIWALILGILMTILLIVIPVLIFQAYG
UniProt Q969S8, sequence (Q969S8 whole entry, looked up): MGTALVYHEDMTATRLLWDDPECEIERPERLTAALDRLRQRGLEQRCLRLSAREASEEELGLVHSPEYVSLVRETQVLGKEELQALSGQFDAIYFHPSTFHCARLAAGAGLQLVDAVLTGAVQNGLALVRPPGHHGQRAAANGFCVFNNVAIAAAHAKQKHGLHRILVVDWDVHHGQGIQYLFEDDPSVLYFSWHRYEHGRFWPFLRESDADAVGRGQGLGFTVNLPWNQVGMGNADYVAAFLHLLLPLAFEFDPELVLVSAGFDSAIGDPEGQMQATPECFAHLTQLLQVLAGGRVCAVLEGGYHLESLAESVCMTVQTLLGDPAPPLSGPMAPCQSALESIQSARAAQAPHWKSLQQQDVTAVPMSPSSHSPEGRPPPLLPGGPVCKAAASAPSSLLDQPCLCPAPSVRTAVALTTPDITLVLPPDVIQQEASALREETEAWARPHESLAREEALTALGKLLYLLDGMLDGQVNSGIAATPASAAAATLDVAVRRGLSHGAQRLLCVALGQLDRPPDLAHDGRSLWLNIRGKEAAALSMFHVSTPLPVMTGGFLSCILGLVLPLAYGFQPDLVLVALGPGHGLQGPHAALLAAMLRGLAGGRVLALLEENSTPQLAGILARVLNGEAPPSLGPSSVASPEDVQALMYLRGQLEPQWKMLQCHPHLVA
UniProt Q9UJY4, sequence (Q9UJY4 whole entry, looked up): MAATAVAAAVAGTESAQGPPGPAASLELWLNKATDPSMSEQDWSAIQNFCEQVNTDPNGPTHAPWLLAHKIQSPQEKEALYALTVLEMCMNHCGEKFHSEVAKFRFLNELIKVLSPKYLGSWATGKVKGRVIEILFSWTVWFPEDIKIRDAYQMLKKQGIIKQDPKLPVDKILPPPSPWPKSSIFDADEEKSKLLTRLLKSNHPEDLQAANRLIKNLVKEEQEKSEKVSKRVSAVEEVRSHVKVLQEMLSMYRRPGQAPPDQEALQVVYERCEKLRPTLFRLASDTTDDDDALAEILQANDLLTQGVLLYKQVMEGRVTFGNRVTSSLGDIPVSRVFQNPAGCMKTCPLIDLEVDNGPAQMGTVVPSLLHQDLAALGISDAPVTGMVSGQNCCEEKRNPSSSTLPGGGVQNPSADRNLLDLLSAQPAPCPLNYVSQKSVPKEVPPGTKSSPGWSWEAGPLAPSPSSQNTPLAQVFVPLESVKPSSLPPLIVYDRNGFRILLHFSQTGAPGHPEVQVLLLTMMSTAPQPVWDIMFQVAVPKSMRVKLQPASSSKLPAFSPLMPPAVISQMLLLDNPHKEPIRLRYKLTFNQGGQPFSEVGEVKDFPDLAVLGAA
UniProt Q9BVP2, sequence (Q9BVP2 whole entry, looked up): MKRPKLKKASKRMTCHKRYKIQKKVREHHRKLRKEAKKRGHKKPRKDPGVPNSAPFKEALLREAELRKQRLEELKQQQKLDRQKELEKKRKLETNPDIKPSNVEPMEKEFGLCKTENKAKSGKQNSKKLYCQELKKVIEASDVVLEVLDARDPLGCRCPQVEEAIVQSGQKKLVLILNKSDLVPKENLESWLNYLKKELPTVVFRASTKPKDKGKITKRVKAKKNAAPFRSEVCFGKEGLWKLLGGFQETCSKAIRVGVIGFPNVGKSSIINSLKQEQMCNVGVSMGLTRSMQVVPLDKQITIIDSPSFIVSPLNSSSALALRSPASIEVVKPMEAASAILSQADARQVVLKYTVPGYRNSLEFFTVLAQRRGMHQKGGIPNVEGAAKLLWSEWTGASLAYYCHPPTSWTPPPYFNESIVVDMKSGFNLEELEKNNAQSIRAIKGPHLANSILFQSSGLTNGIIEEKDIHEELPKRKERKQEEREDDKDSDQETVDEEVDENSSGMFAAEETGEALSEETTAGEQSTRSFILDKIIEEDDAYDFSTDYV

Target	log2 fold change [1]	log2 fold change [2]	log2 fold change [3]	log2 fold change [4]	log2 fold change [5]	log2 fold change [6]	log2 fold change [7]	log2 fold change [8]	log2 fold change [9]	log2 fold change [10]
IDH3A isoform 2 (UniProt P50213)	-0.206	-0.016	-0.141	0.051	–	–	–	–	–	–
GDE1 (UniProt Q9NZC3)	0.063	-0.087	0.077	0.074	0.033	0.077	-0.014	-0.067	0.051	–
GGA2 (UniProt Q9UJY4)	-0.089	0.036	-0.025	0.009	0.038	0.032	0.053	0.015	-0.177	–
FGG (UniProt P02679)	–	–	–	–	–	–	–	–	-0.052	-0.153
FCHO1 (UniProt O14526)	-0.118	0.161	0.043	-0.009	0.033	0.158	-0.039	0.109	-0.264	–
IFITM3 (UniProt Q01628)	-0.027	-0.085	-0.002	0.038	-0.038	0.069	0.22	-0.094	0.07	–
HDAC10 (UniProt Q969S8)	–	-0.045	-0.113	–	–	–	0.04	0.042	0.065	0.008
GBE1 (UniProt Q04446)	-0.565 (active)	0.193	-0.001	-0.02	–	-0.054	-0.026	0.094	-0.286	–
GREB1 (UniProt Q4ZG55)	0.163	0.12	-0.171	-0.007	0.121	-0.046	–	–	–	–
FHOD1 (UniProt Q9Y613)	-0.107	0.58 (active)	–	0.235	0.033	-0.174	-0.121	0.085	-0.193	0.105
ICMT (UniProt O60725)	0.074	–	-0.518	0.01	0.099	0.331	0.078	-0.107	-0.42	–
GNL3 (UniProt Q9BVP2)	–	0.065	-0.079	–	0.126	-0.009	0.124	-0.053	–	0.098
GPS2 (UniProt Q13227)	0.019	–	-0.221	0.047	-0.114	0.208	–	–	0.31 (active)	–
FCF1 (UniProt Q9Y324)	-0.054	–	0.021	0.244	0.06	-0.225	-0.592	0.103	-0.095	0.155
GPNMB (UniProt Q14956)	–	–	–	–	–	-0.151	–	–	–	–
HNRNPK isoform 3 (UniProt P61978)	-0.009	–	0.004	0.05	-0.056	-0.237	0.038	-0.037	0.014	-0.082
IGF2 isoform 3 (UniProt P01344)	-0.07	–	–	-0.13	–	–	0.175	0.03	–	–
HNRNPUL1 (UniProt M0R247)	0.151	0.722	-0.187	-0.014	-0.057	–	0.673	-0.374	–	–
GSE1 (UniProt Q14687)	–	0.008	–	–	–	–	0.033	-0.046	-0.066	–
FAT2 (UniProt Q9NYQ8)	-0.148	0.306	-0.184	0.006	–	0.131	0.372	0.121	-0.006	-0.149
HSPA2 (UniProt P54652)	0.123	–	–	-0.003	0.011	–	–	–	-0.025	–
IFNGR1 (UniProt P15260)	–	0.068	-0.19	–	0.135	-0.1	-0.059	-0.162	-0.041	-0.053
GOLGA6B (UniProt A6NDN3)	0.05	–	–	-0.139	-0.003	0.036	–	–	–	0.404
FMR1 (UniProt Q06787)	0.151	0.199	–	-0.065	-0.067	–	–	–	-0.022	0.045
H3-3A (UniProt P84243)	–	0.038	-0.066	–	0.082	–	-0.184	0.106	–	–
HAUS4 (UniProt Q9H6D7)	–	0.139	0.041	–	0.068	0.024	-0.303	-0.195	-0.259	0.015
